Source: PubChem BioAssay (Tox21)
Records with an inconclusive call do not appear. Calls of active or inactive are those of the source. Calls follow the shape of the dose curve; as a rule, active = well fitted curve in the direction sought with a large enough effect in the repeat runs; inconclusive = weak or mixed curves; inactive = no such curve, though single readings can be large; an effect the other way counts as inactive or inconclusive.

Assay: qHTS assay for identifying genotoxic compounds that show differential cytotoxicity against isogenic chicken DT40 cell lines with known DNA damage response pathways - Rev3 mutant cell line (AID 743014); also: nearly all actives have a fitted effect of over 55% in size; also: potency is read from the fitted curve at half-maximal effect
Conditions: chicken DT40 Rev3-/- viability, CellTiter-Glo, 40 h; series mostly up to 68.4 µM; activity, negative = cytotoxicity: at the top concentration
% is scaled to controls: 0 for no effect and ±100 for the full control effect.

SMILES	activity, negative = cytotoxicity	Potency
O=S(=O)(Cl)c1c(Cl)cccc1Cl	2.06% (inactive)	
O=C(O)c1cc(Cl)cc(Cl)c1O	-3.15% (inactive)	
O=C(Oc1ccccc1)c1ccc2ccccc2c1O		54.5 µM (active)
Cc1cn([C@H]2C[C@H](F)[C@@H](CO)O2)c(=O)[nH]c1=O	-5.84% (inactive)	

Assay: qHTS assay for identifying genotoxic compounds that show differential cytotoxicity against isogenic chicken DT40 cell lines with known DNA damage response pathways - Rad54/Ku70 mutant cell line (AID 743015); also: nearly all actives have a fitted effect of over 60% in size; also: potency is read from the fitted curve at half-maximal effect
Conditions: DT40 Rad54/Ku70 mutant viability, CellTiter-Glo, 40 h; series mostly up to 66.8 µM; activity change, negative = cytotoxicity: at the top concentration

SMILES	Potency	activity change, negative = cytotoxicity
C[C@@H]1C[C@H]2[C@@H]3CCC4=CC(=O)C=C[C@]4(C)[C@@]3(F)[C@@H](O)C[C@]2(C)[C@@]1(O)C(=O)COP(=O)(O)O	inactive	
O=S(=O)(Cl)c1c(Cl)cccc1Cl		-0.146% (inactive)
CCCCCCCCCCCCCCCCCC(=O)OCC(CC)CCCC (configuration not stated)		8% (inactive)
CN(C)CC/C=C1\c2ccccc2Sc2ccc(Cl)cc21	10.6 µM (active)	
Cc1ccc(S(=O)(=O)NC(=O)NC2CCCCC2)cc1		-0.731% (inactive)
CC(C)(C(=O)c1cccnc1)c1cccnc1		0.899% [at 30.7 µM] (inactive)
CC(=O)OCC1=C(C(=O)O)N2C(=O)[C@@H](NC(=O)CSc3ccncc3)[C@H]2SC1		1.88% (inactive)
Cc1ccc(N(CCO)CCO)cc1		-2.02% (inactive)
CCC(CO)(CO)[N+](=O)[O-]		-14.6% (inactive)
CCN(CC)c1cccc(O)c1		-16.9% [at 95.1 µM] (inactive)
CCCCCCC(O)CCCCCCCCCCC(=O)OC (configuration not stated)	68.6 µM (active)	
COc1cc(NS(=O)(=O)c2ccc(N)cc2)nc(C)n1		4.43% (inactive)
COc1cc(NC(C)CCCN)c2ncccc2c1 (configuration not stated)	12.7 µM (active)	
CC(C)C1CCC(C(=O)N[C@H](Cc2ccccc2)C(=O)O)CC1 (some centres not stated)		6.71% (inactive)
CCCCCCC(O)CCOC(C)=O (configuration not stated)		2.89% [at 256 µM] (inactive)
COC1CCC=CO1 (configuration not stated)		-0.6% [at 95.1 µM] (inactive)
CC(=O)N[C@@H](Cc1ccc(O)cc1)C(=O)O		7.57% (inactive)
CC(=O)OCCC1CCCCC1		10.9% (inactive)
O=C(O)c1cc(Cl)cc(Cl)c1O		6.02% (inactive)
CCCCCCCCCCCCCOC(=O)CCSCCC(=O)OCCCCCCCCCCCCC		-4.42% [at 30.7 µM] (inactive)
Cc1c[nH]c2ccccc12		-0.334% (inactive)
CCCCCC		2.79% (inactive)
O=C(Oc1ccccc1)c1ccc2ccccc2c1O	48.6 µM (active)	
CCCCC(CC)COS(=O)(=O)O (configuration not stated)	inactive	
Cc1cn([C@H]2C[C@H](F)[C@@H](CO)O2)c(=O)[nH]c1=O		-0.799% (inactive)

Assay: qHTS assay to identify small molecule antagonists of the androgen receptor (AR) signaling pathway - cell viability counter screen (AID 743033; also: nearly all actives have a fitted effect of over 45% in size)
Conditions: AR-bla HEK293 viability, CellTiter-Glo luminescence, 16 h; series mostly up to 58.5 µM; activity change, negative = cytotoxicity: at the top concentration

SMILES	Potency	activity change, negative = cytotoxicity
C[C@@H]1C[C@H]2[C@@H]3CCC4=CC(=O)C=C[C@]4(C)[C@@]3(F)[C@@H](O)C[C@]2(C)[C@@]1(O)C(=O)COP(=O)(O)O	inactive	
O=S(=O)(Cl)c1c(Cl)cccc1Cl		-1.51% (inactive)
CCCCCCCCCCCCCCCCCC(=O)OCC(CC)CCCC (configuration not stated)		8.86% (inactive)
Cc1ccc(S(=O)(=O)NC(=O)NC2CCCCC2)cc1		0.345% (inactive)
CC(C)(C(=O)c1cccnc1)c1cccnc1		3.82% [at 27 µM] (inactive)
Nc1cccc2c(N)cccc12		-12.2% (inactive)
CCC(CO)(CO)[N+](=O)[O-]		4.21% (inactive)
CCCCCCC(O)CCCCCCCCCCC(=O)OC (configuration not stated)		0.159% (inactive)
COc1cc(NS(=O)(=O)c2ccc(N)cc2)nc(C)n1		6.5% (inactive)
CC(C)C1CCC(C(=O)N[C@H](Cc2ccccc2)C(=O)O)CC1 (some centres not stated)		-30% (inactive)
CCCCCCC(O)CCOC(C)=O (configuration not stated)		1.72% [at 216 µM] (inactive)
COC1CCC=CO1 (configuration not stated)		0.734% [at 78.9 µM] (inactive)
CC(=O)N[C@@H](Cc1ccc(O)cc1)C(=O)O		1.25% (inactive)
CC(=O)OCCC1CCCCC1		-4.23% (inactive)
O=C(O)c1cc(Cl)cc(Cl)c1O		3.31% (inactive)
CC1C(C)(C)C2=C(C(=O)CCC2)C1(C)C (configuration not stated)		-2.12% (inactive)
Cc1ccc(N(CC2=NCCN2)c2cccc(O)c2)cc1		-5.75% (inactive)
CCCCCC		0.0441% (inactive)
O=C(O)CCC(=O)c1ccc(-c2ccccc2)cc1		-0.117% [at 27 µM] (inactive)
CCC(CO)(CO)CO		2.5% [at 78.9 µM] (inactive)
CC1=CC[C@@H]2C[C@H]1C2(C)C		5.59% [at 15.1 µM] (inactive)
CC(=O)OCC(=O)[C@@]1(OC(C)=O)[C@@H](C)C[C@H]2[C@@H]3C[C@H](F)C4=CC(=O)C=C[C@]4(C)[C@@]3(F)[C@@H](O)C[C@@]21C		-4.22% (inactive)
O=C(Oc1ccccc1)c1ccc2ccccc2c1O		-10% (inactive)
CC(C)(C)C1(CCc2ccc(Cl)cc2)CO1 (configuration not stated)		0.28% (inactive)
CC[C@@H](CO)NCCN[C@@H](CC)CO		-21.3% [at 27 µM] (inactive)
CCCCC(CC)COS(=O)(=O)O (configuration not stated)	inactive	
O=C(NC(Cc1cc(=O)[nH]c2ccccc12)C(=O)O)c1ccc(Cl)cc1 (configuration not stated)		0.672% (inactive)
Cc1cn([C@H]2C[C@H](F)[C@@H](CO)O2)c(=O)[nH]c1=O		-1.58% (inactive)
